In the library only some 3.1% were active in any assay of this set; here they are far more common.
RGS4 inhibitor: blocks human RGS4-accelerated GTP hydrolysis. 390,000 compounds, 0.039% hits. Transcreener GDP fluorescence polarization, RGS4-accelerated GTP hydrolysis. AID 504845. P49798. Potency, µM (doses to about 114 µM), actives largely listed as inhibitors; active = well fitted inhibition curve with a large enough effect; inconclusive = small, poorly fitted or top-dose-only effect; inactive = no such curve, though single readings can be large or run the other way; note: nearly all actives have a fitted effect of over 75% in size
Target sequence (P49798 whole entry, looked up): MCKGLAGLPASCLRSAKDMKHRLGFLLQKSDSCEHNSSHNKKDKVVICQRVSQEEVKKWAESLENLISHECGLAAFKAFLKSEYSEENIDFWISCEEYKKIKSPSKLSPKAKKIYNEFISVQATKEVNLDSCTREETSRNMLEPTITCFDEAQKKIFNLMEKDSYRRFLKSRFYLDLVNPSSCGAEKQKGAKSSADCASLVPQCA
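MLSMR compounds (23 nl, pin-transferred) preincubated 10 min at room temperature with a 500nM (2x) first reagent, then RGS4 at 900nM (2x) plus Transcreener GDP mix added; fluorescence polarization (620/688 nm) read before and after 90 min at 30 °C.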
DRD3 agonist: D3 dopamine receptor (human) agonism. max activation, %. AID 652048. D3R DiscoveRx beta-arrestin cells, luminescence, 90 min. 410,000 compounds, 0.58% hits; in the data active = max activation above about 30%
Target sequence (P35462 whole entry, looked up): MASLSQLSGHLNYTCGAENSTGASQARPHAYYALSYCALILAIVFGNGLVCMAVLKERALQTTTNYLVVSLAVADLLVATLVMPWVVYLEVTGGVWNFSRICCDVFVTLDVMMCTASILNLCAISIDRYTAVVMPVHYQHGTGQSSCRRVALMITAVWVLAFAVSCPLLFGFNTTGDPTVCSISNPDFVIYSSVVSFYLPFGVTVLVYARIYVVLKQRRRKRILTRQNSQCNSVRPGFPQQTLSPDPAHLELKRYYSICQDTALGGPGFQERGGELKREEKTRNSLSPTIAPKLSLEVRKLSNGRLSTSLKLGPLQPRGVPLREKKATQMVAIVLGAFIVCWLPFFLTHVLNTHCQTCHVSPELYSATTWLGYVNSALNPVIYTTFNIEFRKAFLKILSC
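Cells at 1500/well, incubated overnight, then treated with pinned compounds (dopamine as control) for 90 min at 37 degrees C. DiscoveRx reagent added for 30 - 60 minutes at room temperature; luminescence read.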
D3 antag: antagonists of human D3 dopamine receptor. P35462. AID 652054. 360,000 compounds, 2.5% hits. D3R cells, DiscoveRx beta-arrestin luminescence, antagonist mode; stronger effect = lower value. max response, negative = inhibition, %; in the data active = max response below about -50%; inconclusive = no clear call, values can overlap the other calls
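Cells plated overnight at 1500 cells/well, then exposed to library compounds with dopamine controls for 90 minutes at 37 degrees C. DiscoveRx reagent added for 30–60 minutes at room temperature; luminescence read, quantitative HTS format.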
uPA surface inh: blocks generation of uPA at the cell surface; 330,000 compounds, 0.31% hits; cell surface uPA generation assay, qHTS; Potency, µM (titrated, usually from 38.3 µM), most hits filed as inhibitors; active = well fitted inhibition curve with a large enough effect; inconclusive = small, poorly fitted or top-dose-only effect; inactive = no such curve, though single readings can be large or run the other way; tested in mouse RAW 264.7 cells; note: nearly all actives have a fitted effect of over 55% in size
Numbers stand for hits; 0 = inactive; ? = inconclusive; - = not tested or not shown; ! = not confirmed by another sample; [ ] = dose if it differs, or a comment.

SMILES	RGS4 inhibitor	DRD3 agonist	D3 antag	uPA surface inh
O=C(C[n+]1ccccc1)Nc1cc(C(F)(F)F)ccc1Cl	0	0	-58	0
COc1cc(/C=N/NC(=O)Cc2ccccc2)cc([N+](=O)[O-])c1O	0	0	-56	0
O=C(OCCN1CCCCC1)c1ccc(Cl)cc1	0	0	-78	0
Cc1nc(SCC(=O)Nc2nc3ccccc3s2)c(C#N)c(C)c1C	0	0	0	?
COCc1cc(C)[nH]c(=O)c1C#N	0	0	-53.4	0
COc1ccc(CCN(C(=O)c2snc(C(N)=O)c2N)C(C(=O)NCC2CCCO2)c2ccc(F)cc2)cc1OC (configuration not stated)	0	36	0	0
COc1cccc(N/C=C/C(=O)c2ccc(C)cc2)c1	0	0	0	8.9µM
COc1ccc(OCCSc2ncccn2)cc1	0	0	0	0
O=C(COC(=O)c1ccccc1O)NNC(=O)c1ccc(Br)cc1	0	0	-58.4	0
Cc1sc2ncnc(SCC(=O)N3c4ccccc4Sc4ccc(Cl)cc43)c2c1C	0	0	0	0
CC1CC(C)(C)N(C(=O)CN2CCN(C)CC2)c2ccccc21 (configuration not stated)	0	0	?	0
COC(=O)c1ccccc1NC(=O)Cn1ncc2c(C)n(Cc3ccc(F)cc3)c(C)c2c1=O	0	0	-	-
COc1ccc(NC(=O)CSc2n[nH]c(N)n2)c([N+](=O)[O-])c1	0	0	-91.9	-
Oc1cccc2ccc(/C=C/c3ccccc3Br)nc12	0	0	-114	0
COc1ccc(OCCN2CCC(C(=O)NC(c3ccsc3)c3ccccc3C)CC2)cc1 (configuration not stated)	-	0	0	-
COc1cccc(N=c2oc3cc(O)ccc3cc2C(=O)NCC2CCCO2)c1 (configuration not stated)	0	31	0	0
Oc1cccc2ccc(/C=C/c3cccs3)nc12	0	0	-57	-
CCN1C(=O)[C@H]2[C@H]3CN=C(SCc4ccc(C)cc4)N3[C@@](Cc3ccccc3)(C(=O)OC)[C@H]2C1=O	0	0	-57	?
CCOc1ccc(OCC)c(NC(=O)c2cnn(-c3ccc(F)cc3)c2C2CCN(C(=O)OC(C)(C)C)CC2)c1	0	0	-	-
O=S(=O)(Nc1nc2ccccc2nc1NCc1ccco1)c1ccc(Cl)cc1	0	0	0	0
Cc1cc(C)c(C#N)c(N2CCN(Cc3ccccc3)CC2)n1	0	0	-93	-
CC(CNCC1CCCO1)COc1ccccc1 (configuration not stated)	0[11.4 µM]	0	-79	0
Cc1cc(Cl)c2oc(C(=O)N(C)Cc3nccn3C)c(C)c2c1	0	0	-67	0
Cc1cn([C@H]2C[C@H](O)[C@@H](/C=C/C(=O)NCc3ccccc3)O2)c(=O)[nH]c1=O	-	0	0	-
O=C(CN1CCCCC1)Nc1ccc(F)c(Cl)c1	0	0	-58.3	0
SMILES	RGS4 inhibitor	DRD3 agonist	D3 antag	uPA surface inh
O=C(O)CC/C=C\CC[C@H]1[C@@H](N2CCCCC2)[C@@H](O)C[C@@H]1OCc1ccc(-c2ccccc2)cc1	8.4µM	-	-	-
Cc1ccccc1NC(=O)c1ccc(CN2CCc3ccccc3C2)cc1	0	0	-76	0
CC1Nc2ncnc(N3CCN(c4ccccc4)CC3)c2N(Cc2ccccc2)C1=O (configuration not stated)	0	0	-110	0
Cc1cc(Cl)ccc1NC(=O)Cn1nnc2sc(-c3ccccc3)cc2c1=O	0	0	-	-
Cc1ccc(C(=O)NCCc2ccc(Cl)cc2)cc1-n1c(C)nc2cccnc21	0	0	-	-
COc1ccc(-c2cn3c(n2)sc2cc(C(=O)Nc4cccc(OC)c4)ccc23)cc1	0	0	-	-
Cc1cccc(CSc2ncc(Cl)c(C(=O)Nc3sc4c(c3C#N)CCCC4)n2)c1	0	0	-	-
COc1cc(Cl)c(C)cc1NC(=O)c1cn(C2CCCC2)c(=O)c2c1c1ccccc1n2C	0	0	-	-
CC1CCCN(c2c([N+](=O)[O-])c(=O)oc3ccccc23)C1 (configuration not stated)	0	0	0	-
Cc1sc(N)c(C(=O)c2cccc(C(F)(F)F)c2)c1C	0	-	-	-
COc1ccccc1N1CCN(CC(=O)NCc2ccc(Cl)cc2)CC1	0	0	-70	0
COc1cc2c(cc1OC)C(c1ccccc1)N(Cc1ccc(S(=O)(=O)NC(=O)c3ccco3)cc1)CC2 (configuration not stated)	-	0	0	-
Fc1ccc(CN2CCCCCCC2)cc1F	0	0	-65	0
O=c1c2ccccc2sn1-c1ccc(F)cc1	0	0	-54	?
CC(C)c1ccc(OCC(=O)Nc2ccc(S(=O)(=O)Nc3ncccn3)cc2)cc1	0	0	-	-
Cc1ccccc1OCc1nnc(SCc2cc(=O)c3ccc(C)c(C)c3[nH]2)n1C	0	0	-	-
CCN1C(=O)c2ccccc2S(=O)c2ccc(C(=O)NCc3ccc(C)cc3)cc21 (configuration not stated)	0	0	-	-
O=c1c(-c2nc3ccccc3s2)cccn1Cc1ccc(Cl)cc1	0	56	0	-
O=C(CSc1nnc(Nc2ccccc2)s1)NCc1ccco1	0	0	0	0
CCSc1nnc(NC(=O)c2cnccn2)s1	0	0	-136	0
Cc1oc(-c2ccc(C(=O)NCc3ccccc3F)cc2)nc1COc1ccccc1	0	33.9	-	-
CC(=O)n1cc([C@H]2C=C(C(N)=O)O[C@@H](OCc3ccc(CO)cc3)C2)c2ccccc21	0	36	0	0
O=C(/C=C/Nc1ccccc1)c1ccc(Cl)cc1Cl	0	0	0	10µM
O=c1nc2ccccc2c2n1CC(CN1CCN(c3ccccc3F)CC1)N2 (configuration not stated)	0	0	-69	0
CCc1nn(CC(=O)NCCCN(CC(C)C)CC(C)C)c(=O)c2cc3sc(C)cc3n12	0	0	-	-
SMILES	RGS4 inhibitor	DRD3 agonist	D3 antag	uPA surface inh
O=C1c2ccccc2C(=O)C1c1ccc(Br)cc1	0	88!	0	0
CN(C)CCCN1c2ccccc2C(C)(C)c2ccccc21	-	0	-	-
O=C(Cc1cccs1)N[C@@H]1C(=O)N2C(C(=O)[O-])=C(C[n+]3ccccc3)CS[C@H]12	-	0	-	-
Cc1cccc(NC(=O)c2c(C)oc3ncn(CC(C)C)c(=O)c23)n1	0	0	-	-
COc1ccc(NC(=O)N2CCCC(c3ccccc3)C2)cc1 (configuration not stated)	0	33	0	0
COc1ccccc1N1CCN(S(C)(=O)=O)CC1	0	0	0	0
O=C(CCC(=O)N1CCN(c2cccc(Cl)c2)CC1)N1CCN(c2ccccc2)CC1	0	0	0	0
Cc1ccc(NC(=O)c2cc(S(=O)(=O)N3CCCC(C)C3)cn2C)c(Br)c1 (configuration not stated)	0	0	-	-
Cc1cccc(Nc2nc(N)c([N+](=O)[O-])c(N3CCN(C)CC3)n2)c1	0	0	-64	0
COCCNC(=O)c1ccc(C2SCC(=O)N2Cc2ccco2)cc1 (configuration not stated)	0	0	0	0
CCOC(=O)c1sc2ccccc2c1S(=O)(=O)N1CCN(c2cc(C)ccc2C)CC1	0	0	-	-

From PubChem
